From PubChem BioAssay AID686978 (National Center for Advancing Translational Sciences (NCATS), 2013)
In all, about 420,000 compounds went through this assay and about 64,000 (15%) were called active. Inconclusive results (about 27%) are left out. Calls follow the shape of the dose curve; as a rule, active = well fitted inhibition curve with a large enough effect; inconclusive = small, poorly fitted or top-dose-only effect; inactive = flat fitted curve, though single readings scatter. Not all results are given here. Where a call stands in place of a potency, no number is given.

assay: qHTS for Inhibitors of human tyrosyl-DNA phosphodiesterase 1 (TDP1): qHTS in cells in absence of CPT; conditions: DT40 Tdp1-/- hTDP1 cells, no CPT, ATP luminescence, 48 h; activity change, negative = growth inhibition: at 46.2 µM (top of the series); also: nearly all actives have a fitted effect of over 55% in size
Summary of the method: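 No-CPT arm: Tdp1-/-;hTDP1 DT40 cells (400/well) plus compounds, incubated ≥48 hr at 37 °C. Readout CellTiter-Glo luminescence.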
Potency is read from the fitted curve at half-maximal effect.

Row | Structure (SMILES) | Potency
1 | Cc1cc(=O)oc(C)c1C(=O)NCc1ccc(F)cc1 | inactive
2 | Cn1c(=O)n(Cc2c(F)cccc2Cl)c(=O)c2c1nc1n2CCN1c1ccc(F)cc1 | inactive
3 | COc1cccc(CNS(=O)(=O)c2cc3c(cc2C)n(C)c(=O)c(=O)n3C)c1 | inactive
4 | COC(=O)c1cc(NC(=O)c2ccco2)ccc1N1CCOCC1 | inactive
5 | CC1CCC(NC(=O)CN(C)S(=O)(=O)c2ccc3c(c2)c(=O)n(C)c(=O)n3C)CC1 (stereo not given) | inactive
6 | CC(NC(=O)C1CCC(CNc2c(N3CCOCC3)c(=O)c2=O)CC1)c1ccccc1 (stereo not given) | inactive
7 | Cc1nc2sccn2c(=O)c1S(=O)(=O)NCCc1ccccc1 | inactive
8 | O=c1c2ccccc2nc2n1C(CSc1ccc(F)cc1)CN2 (stereo not given) | inactive
9 | CC1CCCN(C(=O)CN2C(=O)c3ccccc3S2(=O)=O)C1 (stereo not given) | inactive
10 | Nc1nc(SCc2ccccc2Cl)n[nH]1 | inactive
11 | O=C(c1ccccc1F)N1CCN(S(=O)(=O)c2ccc(Br)cc2)CC1 | inactive
12 | COc1ccc(C)cc1N(C)C(=O)c1c(C)oc2ncnc(N3CCOCC3)c12 | inactive
13 | CCCCCCC1(C)NC(c2ccc3c(c2)OCO3)=CC(c2ccccc2O)N1 (stereo not given) | 15.8 µM (active)
14 | CCc1ccccc1NC(=O)CSc1nnc(-c2ccncc2)o1 | inactive
15 | COc1ccc(-c2cc(C(F)(F)F)nc(NCc3cccnc3)n2)cc1 | inactive
16 | COc1ccc(OC)c2[nH]c(=O)c(CCNC(=O)C(=O)c3c[nH]c4ccccc34)cc12 | 7.31 µM (active)
17 | COc1cc2c(cc1OC)[C@@H](Cc1cc(OC)c(OC)c(OC)c1)[N+](C)(CCCOC(=O)CC/C=C/CCC(=O)OCCC[N+]1(C)CCc3cc(OC)c(OC)cc3[C@H]1Cc1cc(OC)c(OC)c(OC)c1)CC2 (stereo not given in full) | inactive
18 | Cc1ccc(C2SCC(=O)N2c2ccccc2)cc1 (stereo not given) | inactive
19 | C=CCn1c(SCC(=O)NCC2CCCO2)nc2sc(C)c(C)c2c1=O (stereo not given) | inactive
20 | Cc1cc(C)cc(C(=O)NCC(=O)OCC(=O)N2CCCCC2)c1 | inactive
21 | C[N+](C)(C)CCNC(=O)c1c[nH]c2ccccc12 | inactive
22 | Cc1ccc(Nc2nc(CSc3nnnn3-c3ccccc3)cc(=O)[nH]2)cc1 | 18.4 µM (active)
23 | CCCN1CCN(CCCNC(=O)Cn2nc(CC)n3c(cc4occc43)c2=O)CC1 | inactive
24 | O=c1cc(O)c(-c2cccc(C(F)(F)F)c2)c(Cl)[nH]1 | inactive

Row | Structure (SMILES) | Potency
25 | Cc1nc2ccccc2c(C)c1C(=O)c1ccc(F)cc1 | inactive
26 | CC(C)CCN(C(=O)Nc1ccc(Cl)c(Cl)c1)C(C)c1cccs1 (stereo not given) | 18.4 µM (active)
27 | Cc1csc2nc(COC(=O)c3ccccc3NC(=O)c3ccccc3Cl)cc(=O)n12 | 11.6 µM (active)
28 | Cc1csc(Nc2ccc(Cl)cc2)[n+]1-c1ccc(Cl)cc1 | 25.9 µM (active)
29 | COc1cccc(-n2c(=S)sc3c(=O)n(-c4ccccc4C)c(SCC(=O)O)nc32)c1 | inactive
30 | Cc1cc(C)n(-c2c(F)c(F)c(COC(=O)c3ccccc3)c(F)c2F)n1 | inactive
31 | COc1cc(NS(=O)(=O)c2ccc(NC(=O)c3ccc(S(=O)(=O)N4CCCCC4)cc3)cc2)ncn1 | inactive
32 | COc1ccc(N(C(=O)c2snc(C(N)=O)c2N)C(C(=O)NC2CCCC2)c2ccco2)cc1OC (stereo not given) | inactive
33 | N#Cc1ccsc1NC(=O)CN1CCN(S(=O)(=O)c2cc(Cl)ccc2Cl)CC1 | 20.6 µM (active)
34 | Cc1nn(C)cc1C(=O)Nc1ccccc1Br | inactive
35 | CC(=O)Nc1ccc(OCC(=O)NCc2ccc(C)cc2)cc1 | inactive
36 | CC1(NC(=O)CCS(=O)(=O)c2ccc(Cl)cc2)CCS(=O)(=O)C1 (stereo not given) | inactive
37 | O=C(Nc1cccc(NC(=O)c2ccccc2[N+](=O)[O-])c1)c1ccccc1Cl | inactive
38 | O=C(Nc1ccccc1C(F)(F)F)c1cc(-c2ccc(O)cc2)on1 | inactive
39 | CCc1nccn1S(=O)(=O)c1cc(Br)ccc1Br | inactive
40 | COc1ccc(Br)cc1S(=O)(=O)N1CCN=C1C | inactive
41 | Cc1cccc(-c2cc(=O)c3cc(C)ccc3o2)c1 | inactive
42 | CN(Cc1ccc2nsnc2c1)Cc1nc(Cc2cccc(F)c2)no1 | inactive
43 | Cc1cccc(NC(=O)c2sc3nc4c(c(-c5ccco5)c3c2N)CCC4)c1 | 25.9 µM (active)
44 | Cc1cccc(N2CCN(S(=O)(=O)c3ccc(-c4cc(C)no4)s3)CC2C)c1 (stereo not given) | inactive
45 | Cc1ccc(NC(=O)NC(=O)c2ccccc2)cc1F | inactive
46 | O=C(NCCc1c[nH]c2ccc(Cl)cc12)c1ccc([N+](=O)[O-])cc1 | inactive
47 | Cc1cccc(C(=O)N2CCC(c3nc4ccccc4s3)CC2)c1 | inactive
48 | Cc1cnc(C(=O)OCC(=O)Nc2ccc(Cl)cc2Cl)cn1 | inactive

Row | Structure (SMILES) | Potency
49 | CS(=O)(=O)N1CCCCC1c1cc(C(=O)NCc2ccccc2)no1 (stereo not given) | inactive
50 | CCN1CCN(C(=O)c2ccc(CN(c3ccc(C)c(C)c3)S(C)(=O)=O)cc2)CC1 | inactive
51 | Cc1ccc(CNC(=O)CCNC(=O)Cn2ccc3ccccc3c2=O)cc1 | inactive
52 | CC(C)NC(=O)c1ccc(Sc2ccccc2)c([N+](=O)[O-])c1 | inactive
53 | O=C(Cc1ccccc1)n1nc(-c2ccccc2)nc1NCc1ccco1 | inactive
54 | Cc1c(CCO)sc[n+]1CC(=O)c1ccc2ccccc2c1 | 15.8 µM (active)
55 | Cc1cc(C)nc(NC(=O)/C=C/c2ccc(Cl)cc2)n1 | inactive
56 | CC(=O)OCc1cc2cc(C)ccc2[nH]c1=O | inactive
57 | CN(CCOc1ccccc1)C(=O)c1cc(COc2c(F)cccc2F)on1 | inactive
58 | Cc1cc(NC(=O)Nc2ccc(Cl)cc2)n(-c2ccccc2)n1 | inactive
59 | CCOc1ccccc1-n1c(SCC(=O)NCc2ccco2)nnc1-c1ccncc1 | inactive
60 | O=C1CCC(C(=O)Nc2ccc(OC(F)F)cc2)N1 (stereo not given) | inactive
61 | O=C(c1ccco1)N1CCN(CCOc2ccccc2)CC1 | inactive
62 | C/C(=N\NC(=O)c1ccoc1C)c1ccccc1O | 11.6 µM (active)
63 | CCCNC(=O)C1(C)CCN(Cc2csc(-c3ccc(Cl)cc3)n2)C1 (stereo not given) | 16.4 µM (active)
64 | CC(=O)Nc1ccc(NC(=O)CSc2nnc(C3CC3)n2-c2ccccc2)cc1 | inactive
65 | COc1ccc(C)cc1NC(=O)NCc1ccccn1 | inactive
66 | O=C(NC(c1ccccc1)c1ccccc1)N1CCN(CCO)CC1 | inactive
67 | CCOC(=O)/C=c1\s/c(=C\c2ccc(C#N)cc2)c(=O)n1CC(=O)Nc1cccc(C)c1C | 5.17 µM (active)
68 | CCCCNC(=O)CCn1c(=O)c2ccccc2n(Cc2cc(C)ccc2C)c1=O | inactive
69 | Cc1cccc(CCNC(=O)c2ccc3c(c2)nc2n3CCC(C)C2)c1 (stereo not given) | 18.4 µM (active)
70 | COc1ccc(Cn2ccnc2SCC(=O)NCc2ccco2)cc1 | inactive
